Compounds with a hit are over-represented: about 3% of the library has one in this group of screens.
SARS PLP yeast: qHTS of Yeast-based Assay for SARS-CoV PLP; S. cerevisiae expressing SARS-CoV PLpro, growth rescue; Potency, µM (doses to about 32.9 µM), hits mostly activators; 330,000 tested, 0.19% active; calls by dose curve; note: nearly all actives have a fitted effect of over 55% in size
Sm TGR block: qHTS Assay for the Inhibitors of Schistosoma Mansoni Peroxiredoxins; Potency, µM (doses to about 114 µM), most hits filed as inhibitors; 360,000 tested, 3% active; Schistosoma mansoni thioredoxin glutathione reductase (TGR), Q962Y6; purified TGR, DTNB reduction, TNB absorbance 405 nm; AID 485364, 2010; active = well fitted inhibition curve with a large enough effect; inconclusive = small, poorly fitted or top-dose-only effect; inactive = no such curve, though single readings can be large or run the other way; note: nearly all actives have a fitted effect of over 60% in size
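First, TGR (20 nM dispensed) and NADPH were mixed with compound. Second, a 15 min room-temperature incubation followed. Third, further NADPH and then DTNB were added to start the reaction. Finally, TNB absorbance was monitored kinetically.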
Each line names hits and unclear results; the compound was inactive in the other large screens.

CCc1ccc(NC(=O)CSc2nc(=O)n(Cc3cccnc3)c3c2CCC3)cc1	none (no result: SARS PLP yeast)
COc1cc(OC)c(CN2CCc3c([nH]c4ccccc34)C2)cc1Br	Sm TGR block 35µM
O=C(Oc1c(CN2CCOCC2)cc(Cl)c2cccnc12)c1ccccc1Br	none
C(=C\c1ccccc1)/C=N/Nc1ccc2nncn2n1	none
COc1ccc(CN(C(=O)c2ccco2)C2CCS(=O)(=O)C2)cc1 (centres undefined)	none
O=C(Cn1cc(S(=O)(=O)N2CCCC2)c(S(=O)(=O)N2CCCC2)c1)Nc1cccc(F)c1	none (no result: SARS PLP yeast)
Cc1ccc(NCN2C(=O)C3C4C=CC(C4)C3C2=O)cc1 (centres undefined)	SARS PLP yeast inconclusive
COc1ccccc1NC(=O)c1cc(-c2ccc(C)o2)nc2ccccc12	none
Cc1ccc(-c2ccc(CCC(=O)O)o2)cc1	Sm TGR block 13µM
CC(CNC(=O)Cn1ncc2c3ccccc3n(Cc3cccc(Cl)c3)c2c1=O)c1ccccc1 (centres undefined)	none (no result: SARS PLP yeast)
Cc1cc(C(=O)CCl)c(C)n1CCc1ccccc1	Sm TGR block 8.9µM
O=C1CCC(=O)N1CNc1ccc(Oc2ccccc2)cc1	none (no result: SARS PLP yeast)
COc1cc(Nc2ccccc2Cl)c([N+](=O)[O-])nc1[N+](=O)[O-]	Sm TGR block 40µM
COc1cc(NC(=O)CSc2ccc(-c3sc(-c4ccccc4)nc3C)nn2)cc(OC)c1	none (no result: SARS PLP yeast)
COc1ccc(C(C(=O)NC2CCCCC2)N(C(=O)c2sc(C)nc2C)c2ccc(OC)cc2)cc1 (centres undefined)	none
Cc1ccccc1OCc1nnc(SCC(=O)NCc2ccco2)n1C	none
O=C(O)CCc1nnc2cnc3ccccc3n12	none (no result: SARS PLP yeast)
CC(=O)c1ccc(NC(=S)Nc2ccc(Br)c(Cl)c2)cc1	Sm TGR block 22.4µM
N=C1CCC(=N)c2c1c(O)c1ccccc1c2O	Sm TGR block 4.5µM
O=C1c2cccc3c([N+](=O)[O-])ccc(c23)C(=O)N1c1ccc(Cl)cn1	Sm TGR block 14µM
COc1ccccc1C(C[N+](=O)[O-])c1c(N)n(C)c(=O)n(C)c1=O (centres undefined)	none
COc1c(C)cccc1C(=O)Nc1ccc(-c2nc3ccccc3s2)c(Cl)c1	none (no result: SARS PLP yeast)
Cc1noc(C)c1C(=O)Nc1nc(-c2ccc(F)c(F)c2)cs1	none
CC(=O)Nc1ccc(S(=O)(=O)/N=C2\C(=O)c3ccccc3C([O-])=C2n2cc[n+](-c3ccccn3)c2)cc1	Sm TGR block 7.1µM
CCCCN(CCCC)C(=O)c1cc2c(=O)n3ccccc3nc2s1	none (no result: SARS PLP yeast)
Cc1cc(-c2ccccc2)nc2cc(C(=O)Nc3ccc(Cl)c(Cl)c3)nn12	none (no result: SARS PLP yeast)
C=CCn1c(COc2ccccc2F)nnc1SCC(=O)NC(=O)NCc1ccco1	none
O=S(=O)(NCCc1nnc2ccc(SCc3c(F)cccc3Cl)nn12)c1ccccc1	none (no result: SARS PLP yeast)
COc1ccccc1NC(=O)N1CCN(C(=O)Nc2ccccc2OC)CC1	none
CC(C)(C)OC(=O)N[C@@H](Cc1ccccc1)c1nnc(S(=O)(=O)Cc2ccccc2)o1	Sm TGR block 0.63µM
Cc1ccccc1CNC(=O)c1c(C)oc2c1C1=NCCN1C=N2	none (no result: SARS PLP yeast)
Cc1cc(/C=C2\C(=O)NC(=O)N(c3ccccc3F)C2=O)c(C)n1-c1cc(C(=O)O)cc(C(=O)O)c1	Sm TGR block 8.9µM
CC(=O)N1CCc2cc(Br)cc(S(=O)(=O)N3CCN(c4cccc(C)c4)C(C)C3)c21 (centres undefined)	none (no result: SARS PLP yeast)
O=C1NCCN(Cc2ccc(Cl)c(F)c2)C1CC(=O)N1CCc2ccccc2C1 (centres undefined)	Sm TGR block 20µM
Cc1nn(S(=O)(=O)c2ccc(C(C)C)cc2)c(C)c1S(=O)(=O)N1CCCCC1	none (no result: SARS PLP yeast)
COc1ccc(C2CC(=O)N(CC(=O)Nc3ccc(C(F)(F)F)cc3)c3ccccc3S2)cc1 (centres undefined)	none (no result: SARS PLP yeast)
COc1ccc(C2C=C(c3ccccc3)Nc3ncnn32)cc1 (centres undefined)	Sm TGR block 32µM
Cc1oc(/N=C/c2ccccc2)c(C#N)c1C	none
CCCCOC(=O)c1ccc(NC(=O)CSc2nc3c(c(=O)[nH]2)CCCC3)cc1	none (no result: SARS PLP yeast)
CC(CCc1ccccc1)NS(=O)(=O)c1ccccc1 (centres undefined)	none
CCN(CC)CCCN1C=C2C(=O)C(C)(OC(=O)C3CCCC3)C(=O)C=C2C=C1c1ccsc1 (centres undefined)	Sm TGR block 50.1µM
CC(C)NC(=O)c1ccc(-n2c(-c3ccccc3)cc3c2CCCCC3)cc1	none (no result: SARS PLP yeast)
Cc1ccccc1NC(=O)CCNC(=O)Cn1ccc2ccccc2c1=O	none (no result: SARS PLP yeast)
CCCCN1Cc2c(nc3cc(-c4ccco4)[nH]n3c2=O)C1=O	Sm TGR block 20µM
CCC(C)n1c(=N)c(C(=O)NCc2ccccc2)cc2c(=O)n3cc(C)ccc3nc21 (centres undefined)	none (no result: SARS PLP yeast)
COCCN(CCOC)c1ncnc2c1c(-c1ccccc1)cn2-c1ccc(C)c(Cl)c1	none (no result: SARS PLP yeast)
CCSC1=NC2(CCCCC2)Nc2sc3c(c21)CCCC3	Sm TGR block 56.2µM
COc1cccc(C(=O)NCc2cn3ccccc3n2)c1	none (no result: SARS PLP yeast)
Cc1cccc(CN2CCc3c([nH]c4ccccc34)C2)c1	none
COc1ccc(CCNS(=O)(=O)c2ccc(F)c(C(=O)Nc3ccc(Cl)cc3)c2)cc1OC	none (no result: SARS PLP yeast)
COCCN1CCn2c(nc3cc(NC(=O)NC4CCCCC4)ccc32)C1	Sm TGR block 8.9µM
CCc1ccc(-n2c(=O)c3c4c(sc3n(CC(=O)c3ccc(Br)cc3)c2=O)CCC4)cc1	none (no result: SARS PLP yeast)
